Inhibition data for 40 compounds are collected here from PubChem BioAssay.

The structures appear in SMILES notation. Where “and” joins values, the source holds several entries; their conditions need not be identical. Equal values may be shown once. Values without a mark were called inactive. Calls of active or inactive are those of the source. Cut-off read from the data, not from the text of the source, unless noted: active = inhibition above about 44%; inactive = the rest.

Steroidogenic factor 1 (Homo sapiens), sequence (Q13285 whole entry, looked up): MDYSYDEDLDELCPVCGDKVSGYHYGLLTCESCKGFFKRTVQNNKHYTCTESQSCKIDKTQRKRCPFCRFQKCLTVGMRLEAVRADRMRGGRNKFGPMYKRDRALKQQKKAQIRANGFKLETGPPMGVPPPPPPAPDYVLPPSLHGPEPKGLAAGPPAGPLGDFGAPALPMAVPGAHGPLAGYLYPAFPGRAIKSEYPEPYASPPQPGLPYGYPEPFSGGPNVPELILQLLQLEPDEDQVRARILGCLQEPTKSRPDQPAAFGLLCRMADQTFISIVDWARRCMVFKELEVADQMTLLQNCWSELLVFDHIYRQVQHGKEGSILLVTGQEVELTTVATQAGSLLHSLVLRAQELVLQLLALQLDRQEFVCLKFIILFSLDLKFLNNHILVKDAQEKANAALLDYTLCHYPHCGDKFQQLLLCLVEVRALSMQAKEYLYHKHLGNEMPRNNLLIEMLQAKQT
Nuclear receptor subfamily 5 group A member 2 (Homo sapiens), sequence (O00482 whole entry, looked up): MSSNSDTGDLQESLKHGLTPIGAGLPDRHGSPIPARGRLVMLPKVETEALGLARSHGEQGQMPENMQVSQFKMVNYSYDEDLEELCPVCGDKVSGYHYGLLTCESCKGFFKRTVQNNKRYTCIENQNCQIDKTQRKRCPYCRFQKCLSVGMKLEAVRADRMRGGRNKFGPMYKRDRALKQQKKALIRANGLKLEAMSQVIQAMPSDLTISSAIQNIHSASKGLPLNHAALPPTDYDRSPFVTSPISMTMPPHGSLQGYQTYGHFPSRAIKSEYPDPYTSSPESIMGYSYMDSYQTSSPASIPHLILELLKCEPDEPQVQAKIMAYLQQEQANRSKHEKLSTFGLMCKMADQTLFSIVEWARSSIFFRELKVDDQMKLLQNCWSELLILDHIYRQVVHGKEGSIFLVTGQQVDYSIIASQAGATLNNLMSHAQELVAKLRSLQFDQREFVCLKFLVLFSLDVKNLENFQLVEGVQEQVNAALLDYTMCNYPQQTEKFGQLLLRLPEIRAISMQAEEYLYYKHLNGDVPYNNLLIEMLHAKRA

One experiment has as its target Nuclear receptor subfamily 5 group A member 2 (Homo sapiens) (UniProt O00482). Description: NR5A2 activity suppression in reporter cells – cell-based, luminescence, confirmation (AID 651613; in the data active = inhibition above about 42%;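 note: HEK293T cells co-transfected with LRH-1 and StAR promoter luciferase reporter; 0% = vehicle wells and 100% = parental cells lacking receptor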). As to conditions: cell-based LRH-1 luciferase reporter, inverse agonism; at 3.6 µM; stronger effect = higher value.
For orientation: inhibition means the relative decrease from the control value, in per cent. For `Cc1ccc(-c2cn(-c3ccccc3)c3[n+]2CCCS3)cc1`, the inhibition was 80.1% (active) and 61.7% (active).
As for `CC(=O)Nc1ccc(SCC(=O)c2cc(C)n(Cc3cccs3)c2C)cc1`, the inhibition is -90.8%.
Still for that read-out and setting: with `CN(Cc1cnc2nc(N)nc(N)c2n1)c1ccc(C(=O)NC(CCC(=O)O)C(=O)O)cc1` (stereo not drawn) the figure was 50.5% (active); with `COc1cccc(/C=N/Nc2ccc(C(=O)O)cc2)c1O`, 68.3% (active); with `c1ccc(-c2nn(-c3ccccc3)[n+](-c3ccccc3)n2)cc1`, 43.8% (active).
Same read-out and setting: with `Nc1nc(N)nc(-c2cc(O)ccc2O)n1` the figure was 45.4% (active).
On the same count and under the same terms, under `O=C(Nc1ccc([N+](=O)[O-])cc1)c1ccc(Cn2cc([N+](=O)[O-])cn2)cc1` stands 77.3% (active); under `CCn1cc(/C=C/c2cc[n+](C)cc2)c2ccccc21`, 65.9% (active); under `c1ccc(-c2cccc(-c3ccccn3)n2)nc1`, 96.7% (active).
As to `CCN1/C(=C/c2ccc3cccc(C)c3[n+]2CC)Sc2ccccc21`, the inhibition is 105% (active).
Still for that read-out and setting: with `CN(C)CCOc1ccc2c(c1)C(=O)C(=Cc1ncc([N+](=O)[O-])n1C)C2` the figure was 88.4% (active).
On the same count and under the same terms, with `COc1ccc(C)cc1NC(=O)c1nnn(Cc2cccc(C(F)(F)F)c2)c1N` the figure was 56.2% (active).
On the same count and under the same terms, under `COc1cc(NS(C)(=O)=O)ccc1Nc1c2ccccc2nc2ccccc12` stands 108% (active); under `COc1cccc(/C=N/Nc2ncnc3scc(-c4ccccc4)c23)c1O`, 103% (active).
`CCN1/C(=C/c2ccc3ccccc3[n+]2CC)C=Cc2ccccc21`: the inhibition is 110% (active).
On the same count and under the same terms, with `N=c1c2c(n(Cc3cccc(Cl)c3)c3c1CCC3)CCCC2` the figure was 108% (active); with `CC(C)(O)C#Cc1ccc([C@@H]2C[C@H]3CN(c4ccccc4)C(=O)[C@]34CCCN24)s1`, 82% (active); with `Oc1cccc2cc(Nc3ccccc3)cnc12`, 99.5% (active).
As to `COc1ccccc1C(=O)Nc1nc(-c2ccc(S(=O)(=O)N3CCOCC3)cc2)cs1`, the inhibition is 98.4% (active).
Same read-out and setting: under `Cc1ccc2ccc3cccnc3c2n1` stands 50.2% (active); under `CCCCCCCCCn1ccc(=N)cc1`, 102% (active); under `Cc1ccc2[nH]c3nc(N/N=C/c4cccc(O)c4)nnc3c2c1`, 65.6% (active).
As to `CC1(C)CC(N2CCN(Cc3ccccc3)CC2)=CC(=[N+]2CCCCC2)C1`, the inhibition was 88.3% (active).

A further experiment concerns the target Steroidogenic factor 1 (Homo sapiens) (UniProt Q13285). In words: inverse agonism at SF1 nuclear receptor – cell-based, luminescence, high throughput, counter-screen for LRH-1 inverse agonist project (AID 651614).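 Note: cells cotransfected with StAR promoter reporter and SF1 expression vector; 0% = vehicle on cells with receptor and 100% = vehicle on cells lacking receptor.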 The note with it: cell-based SF1 luciferase reporter, at 3.6 µM, stronger effect = higher value. In general terms: Counterscreens check selectivity or assay interference.
Turning to `CCCC(=O)NC(c1ccc(C)cc1)c1ccc2cccnc2c1O` (stereo not drawn), the inhibition is 90.8% (active).
The same measure, in the same setting: with `Cc1nn(C(C)(C)C)c(C)c1/C=N/OC(=O)Nc1ccc(Cl)cc1` the figure was 93.6% (active); with `O=C(Nc1nc(-c2ccccc2)cs1)c1ccccc1NS(=O)(=O)c1ccc(F)cc1`, 87.5% (active); with `CCCCCCCn1c2c(c(=N)c3c1CCC3)CCCC2`, 95.8% (active).
Same read-out and setting: with `CC(=NNC(=S)Nc1ccccc1)c1ccccn1` the figure was 90% (active); with `O=NN(CC(=O)NNc1ccccc1)CC(=O)NNc1ccccc1`, 53.1% (active); with `CC1(C)N=C(N)N=C(N)N1CCCCc1ccccc1`, 38.2%.
Still for that read-out and setting: with `Cc1ccc(/C=C/C(=O)c2c(C)cc(C)[nH]c2=O)cc1` the figure was 50.4% (active); with `COc1ccc(N=C(NN)c2ccc3ccccc3n2)cc1`, -83.5%; with `O=[N+]([O-])c1cc(CN2CCN(c3ccccc3)CC2)c(O)c2ncccc12`, 85.7% (active).
In the case of `N=C1C=CC(=C(c2ccc(N)cc2)c2ccc(N)cc2)C=C1`, the inhibition was 85.2% (active).
Same read-out and setting: with `C=C1C(=O)c2sccc2C(c2ccc(OC)c(OC)c2)C1COC(C)=O` (stereo not drawn) the figure was 92.8% (active); with `Cn1cnc([N+](=O)[O-])c1Sc1nc(N)nc2c1ncn2C1OC(CO)C(O)C1O` (stereo not drawn), 24.3%.
Same read-out and setting: under `O=C(NC(Nc1nc2ccc([N+](=O)[O-])cc2s1)(C(F)(F)F)C(F)(F)F)c1cccnc1` stands 95.1% (active); under `CC(=NNC(=S)Nc1ccccc1Cl)c1ccccn1`, 91.1% (active).
Regarding `CCN1/C(=C/c2ccc3cc(C)ccc3[n+]2CC)Sc2cc(C)c(C)cc21`, the inhibition is 83.1% (active).
For `O=C1[C@@H]2Cc3c([nH]c4ccccc34)C(c3ccc([N+](=O)[O-])cc3)N2C(=O)CN1C1CC1` (stereo partly drawn), the inhibition was 71.4% (active).
Still for that read-out and setting: with `Cc1ccc(-c2cn(-c3ccccc3)c3[n+]2CCCS3)cc1` the figure was 61.2% (active) and 59.6% (active); with `CC(=O)Nc1ccc(SCC(=O)c2cc(C)n(Cc3cccs3)c2C)cc1`, -25.9%; with `CN(Cc1cnc2nc(N)nc(N)c2n1)c1ccc(C(=O)NC(CCC(=O)O)C(=O)O)cc1` (stereo not drawn), 46.2% (active).
The same measure, in the same setting: with `COc1cccc(/C=N/Nc2ccc(C(=O)O)cc2)c1O` the figure was 73% (active); with `c1ccc(-c2nn(-c3ccccc3)[n+](-c3ccccc3)n2)cc1`, 46% (active).
Still for that read-out and setting: under `Nc1nc(N)nc(-c2cc(O)ccc2O)n1` stands 65.9% (active).
For `O=C(Nc1ccc([N+](=O)[O-])cc1)c1ccc(Cn2cc([N+](=O)[O-])cn2)cc1`, the inhibition is 72.8% (active).
On the same count and under the same terms, under `CCn1cc(/C=C/c2cc[n+](C)cc2)c2ccccc21` stands 66.8% (active).
On the same count and under the same terms, under `c1ccc(-c2cccc(-c3ccccn3)n2)nc1` stands 71.8% (active).
Same read-out and setting: with `CCN1/C(=C/c2ccc3cccc(C)c3[n+]2CC)Sc2ccccc21` the figure was 77% (active); with `CN(C)CCOc1ccc2c(c1)C(=O)C(=Cc1ncc([N+](=O)[O-])n1C)C2`, 73.7% (active); with `COc1ccc(C)cc1NC(=O)c1nnn(Cc2cccc(C(F)(F)F)c2)c1N`, 57.3% (active).
Turning to `COc1cc(NS(C)(=O)=O)ccc1Nc1c2ccccc2nc2ccccc12`, the inhibition was 52% (active).
On the same count and under the same terms, with `COc1cccc(/C=N/Nc2ncnc3scc(-c4ccccc4)c23)c1O` the figure was 89.4% (active); with `CCN1/C(=C/c2ccc3ccccc3[n+]2CC)C=Cc2ccccc21`, 93% (active).
Regarding `N=c1c2c(n(Cc3cccc(Cl)c3)c3c1CCC3)CCCC2`, the inhibition was 83.8% (active).
Same read-out and setting: with `CC(C)(O)C#Cc1ccc([C@@H]2C[C@H]3CN(c4ccccc4)C(=O)[C@]34CCCN24)s1` the figure was 28.3%.
For the compound `Oc1cccc2cc(Nc3ccccc3)cnc12`, the inhibition is 84.8% (active).
Consider `COc1ccccc1C(=O)Nc1nc(-c2ccc(S(=O)(=O)N3CCOCC3)cc2)cs1`, for which the inhibition was 83.7% (active).
The same measure, in the same setting: under `Cc1ccc2ccc3cccnc3c2n1` stands 54.5% (active).
Same read-out and setting: with `CCCCCCCCCn1ccc(=N)cc1` the figure was 91.3% (active); with `Cc1ccc2[nH]c3nc(N/N=C/c4cccc(O)c4)nnc3c2c1`, 63.6% (active).
Same read-out and setting: with `CC1(C)CC(N2CCN(Cc3ccccc3)CC2)=CC(=[N+]2CCCCC2)C1` the figure was 86.3% (active).
